Laboratory results published in PubChem BioAssay (NCI).
This is part of a sample that, as a whole, favours compounds with a hit. Of some 83,000 tested, about 20% had one in any assay.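 Testing used 96-well plates and a 48-hour single-concentration exposure. Example: -40 means 40% of the starting cells died.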 Calls of active or inactive are those of the source. How the source made its calls: active means growth percent below 10; inactive means the rest.

How the values were obtained:
Assay in all cases: NCI-60 one-dose screen, 48 h (100 = growth as untreated, 0 = no growth, -100 = all killed)
Settings in all cases: 10 µM unless noted
HCT-15 colon = tested on: HCT-15 colon
HT29 colon = tested on: HT29 colon
SNB-75 CNS = tested on: SNB-75 CNS
SNB-19 CNS = tested on: SNB-19 CNS
U251 CNS = tested on: U251 CNS
PC-3 prostate = tested on: PC-3 prostate
UACC-62 melanoma = tested on: UACC-62 melanoma
LOX IMVI melanoma = tested on: LOX IMVI melanoma
SK-MEL-28 melanoma = tested on: SK-MEL-28 melanoma
SK-MEL-2 melanoma = tested on: SK-MEL-2 melanoma
EKVX NSCLC = tested on: EKVX NSCLC
SN12C renal = tested on: SN12C renal
UO-31 renal = tested on: UO-31 renal
TK-10 renal = tested on: TK-10 renal
ACHN renal = tested on: ACHN renal
CAKI-1 renal = tested on: CAKI-1 renal
A498 renal = tested on: A498 renal
CCRF-CEM leukemia = tested on: CCRF-CEM leukemia
MOLT-4 leukemia = tested on: MOLT-4 leukemia

Measured: growth

COc1ccc(-c2ccc(=O)oc2C#Cc2cc(OC)c(OC)c(OC)c2)cc1O
active: HT29 colon -9.43% | SNB-75 CNS -13.4% | CAKI-1 renal -15.6% | A498 renal -0.779% | CCRF-CEM leukemia 5.26%
inactive: HCT-15 colon 22.5% | SNB-19 CNS 10.7% | U251 CNS 13.6% | PC-3 prostate 23.3% | UACC-62 melanoma 14.8% | LOX IMVI melanoma 23.5% | SK-MEL-28 melanoma 38.9% | SK-MEL-2 melanoma 29.6% | EKVX NSCLC 30.3% | SN12C renal 21.2% | UO-31 renal 40.5% | TK-10 renal 52.5% | ACHN renal 52% | MOLT-4 leukemia 18.4%

CC(O)c1ncc(/C=C2\SC(=S)N(Cc3ccccc3)C2=O)s1 (stereo not given)
inactive: HCT-15 colon 97.4% | HT29 colon 59.4% | SNB-75 CNS 102% | SNB-19 CNS 106% | U251 CNS 87.9% | PC-3 prostate 97.3% | UACC-62 melanoma 99.4% | LOX IMVI melanoma 92.7% | SK-MEL-28 melanoma 92.2% | SK-MEL-2 melanoma 91% | EKVX NSCLC 101% | SN12C renal 110% | UO-31 renal 85.8% | TK-10 renal 33.7% | ACHN renal 95.6% | CAKI-1 renal 93.4% | CCRF-CEM leukemia 98.6% | MOLT-4 leukemia 108%

O=C(Cn1nnc2ccccc21)Nc1ccc(-c2nc3ccccc3s2)cc1
inactive: HCT-15 colon 91.5% | HT29 colon 101% | SNB-75 CNS 106% | SNB-19 CNS 103% | U251 CNS 89.6% | PC-3 prostate 83.3% | UACC-62 melanoma 97.1% | LOX IMVI melanoma 84.2% | SK-MEL-28 melanoma 102% | SK-MEL-2 melanoma 101% | EKVX NSCLC 78.2% | SN12C renal 101% | UO-31 renal 86.5% | TK-10 renal 94.8% | ACHN renal 110% | CAKI-1 renal 85.5% | A498 renal 85.1% | CCRF-CEM leukemia 69.7% | MOLT-4 leukemia 61.6%

Cc1c(N2CN3C[C@H](C)N4CN(c5c(C)n(C)n(-c6ccccc6)c5=O)CN5C[C@@H](C)N(C2)C3C54)c(=O)n(-c2ccccc2)n1C (stereo not given in full)
active: MOLT-4 leukemia -17.9%
inactive: HCT-15 colon 96.4% | HT29 colon 102% | SNB-75 CNS 107% | SNB-19 CNS 101% | U251 CNS 105% | PC-3 prostate 94.2% | UACC-62 melanoma 96.7% | LOX IMVI melanoma 96% | SK-MEL-28 melanoma 101% | SK-MEL-2 melanoma 101% | EKVX NSCLC 96.1% | SN12C renal 100% | UO-31 renal 77.6% | TK-10 renal 110% | ACHN renal 103% | CAKI-1 renal 87.5% | A498 renal 117% | CCRF-CEM leukemia 102%

COc1cc(C2Cc3ncccc3-c3[nH]c(=O)c4cccnc4c32)cc(OC)c1OC (stereo not given)
inactive: HCT-15 colon 16.9% | SNB-75 CNS 41.1% | SNB-19 CNS 29.2% | U251 CNS 15.8% | PC-3 prostate 21.8% | UACC-62 melanoma 28.2% | LOX IMVI melanoma 29.2% | SK-MEL-28 melanoma 66.4% | SK-MEL-2 melanoma 19.4% | EKVX NSCLC 44.2% | SN12C renal 39.8% | UO-31 renal 38.6% | TK-10 renal 52.6% | ACHN renal 46.4% | CAKI-1 renal 31.8% | CCRF-CEM leukemia 22.1% | MOLT-4 leukemia 23.8%
active: HT29 colon 0.572% | A498 renal -1.31%

CC(C)(C)C(=O)/C=C/c1ccc([N+](=O)[O-])cc1
inactive: HCT-15 colon 42.1% | HT29 colon 50.2% | SNB-75 CNS 81.1% | SNB-19 CNS 66.9% | U251 CNS 58% | PC-3 prostate 55.3% | UACC-62 melanoma 74.4% | LOX IMVI melanoma 36.9% | SK-MEL-28 melanoma 92.1% | SK-MEL-2 melanoma 89.2% | EKVX NSCLC 89.3% | SN12C renal 92.1% | UO-31 renal 76.5% | TK-10 renal 91.4% | ACHN renal 57.3% | CAKI-1 renal 96.1% | A498 renal 91% | CCRF-CEM leukemia 44.3% | MOLT-4 leukemia 75.4%

COc1cc(-c2nc3ccc(C)cc3[nH]2)ccc1OCC(=O)N=Nc1c(O)[nH]c2ccc(Cl)cc12
active: HT29 colon -27.6% | SNB-75 CNS -42.1% | SNB-19 CNS 3.43% | U251 CNS -41.6% | LOX IMVI melanoma -96.8% | SK-MEL-28 melanoma 3.39% | SN12C renal -56.4% | CAKI-1 renal -61.8% | CCRF-CEM leukemia -39.1% | MOLT-4 leukemia -17.9%
inactive: HCT-15 colon 58.8% | PC-3 prostate 11.1% | UACC-62 melanoma 19.9% | SK-MEL-2 melanoma 13% | EKVX NSCLC 50.7% | UO-31 renal 86.3% | TK-10 renal 23.4% | A498 renal 82.2%

CCC/C(=N\NC(N)=O)C(OC)OC
inactive: HCT-15 colon 105% | HT29 colon 97.8% | SNB-75 CNS 67.9% | SNB-19 CNS 102% | U251 CNS 92.3% | PC-3 prostate 97% | UACC-62 melanoma 100% | LOX IMVI melanoma 84.4% | SK-MEL-28 melanoma 96.4% | SK-MEL-2 melanoma 104% | EKVX NSCLC 111% | SN12C renal 107% | UO-31 renal 89.3% | TK-10 renal 85.3% | ACHN renal 105% | CAKI-1 renal 114% | A498 renal 91.1% | CCRF-CEM leukemia 106%

CCN(CCO)CC(C)Nc1ccc([N+](=O)[O-])c2sc3ccccc3c(=O)c12 (stereo not given)
active: UO-31 renal -15.6% | CAKI-1 renal -3.3%
inactive: HCT-15 colon 27.2% | HT29 colon 11.3% | SNB-75 CNS 36.4% | SNB-19 CNS 43.2% | U251 CNS 26.7% | PC-3 prostate 28.3% | UACC-62 melanoma 29.8% | LOX IMVI melanoma 16.2% | SK-MEL-28 melanoma 44.4% | SK-MEL-2 melanoma 36.6% | EKVX NSCLC 25.7% | SN12C renal 28.2% | TK-10 renal 58.8% | ACHN renal 11.5% | A498 renal 50.6% | CCRF-CEM leukemia 35.6% | MOLT-4 leukemia 17.3%

COc1ccc(-c2cc(-c3cc(OC)c(OC)c(OC)c3)c(C#N)c(=O)n2CCCCCC(=O)NO)cc1
inactive: HCT-15 colon 71.7% | HT29 colon 101% | SNB-75 CNS 70.1% | SNB-19 CNS 89.8% | U251 CNS 81.9% | PC-3 prostate 89.4% | UACC-62 melanoma 93.3% | LOX IMVI melanoma 78.7% | SK-MEL-28 melanoma 109% | SK-MEL-2 melanoma 102% | EKVX NSCLC 91.3% | SN12C renal 89.2% | UO-31 renal 62.4% | TK-10 renal 106% | ACHN renal 88.3% | CAKI-1 renal 79.9% | A498 renal 54% | CCRF-CEM leukemia 85.7% | MOLT-4 leukemia 96.6%

COc1ccc(NC(=O)c2cccc(C3CCc4c(cc(OC)c(OC)c4OC)O3)c2)cc1 (stereo not given)
active: HT29 colon 6.06% | PC-3 prostate 5.96% | SK-MEL-2 melanoma 9.28% | A498 renal -8.67% | CCRF-CEM leukemia -1.05% | MOLT-4 leukemia 9.23%
inactive: HCT-15 colon 17.3% | SNB-75 CNS 13.1% | SNB-19 CNS 33.3% | U251 CNS 23.4% | UACC-62 melanoma 31.6% | LOX IMVI melanoma 28.7% | SK-MEL-28 melanoma 47% | EKVX NSCLC 47% | SN12C renal 31.4% | UO-31 renal 28.8% | TK-10 renal 43.7% | ACHN renal 41.1% | CAKI-1 renal 44.6%

CCOC(=O)c1c(NC(=O)c2ccc(C(C)(C)C)cc2)sc2cc(O)ccc12
inactive: HCT-15 colon 70.3% | HT29 colon 80.6% | SNB-75 CNS 104% | SNB-19 CNS 111% | U251 CNS 96.9% | PC-3 prostate 105% | UACC-62 melanoma 101% | LOX IMVI melanoma 87% | SK-MEL-28 melanoma 99.1% | SK-MEL-2 melanoma 112% | EKVX NSCLC 94.9% | SN12C renal 99.6% | UO-31 renal 70.4% | TK-10 renal 129% | CAKI-1 renal 85.9% | A498 renal 88.8% | CCRF-CEM leukemia 80.1% | MOLT-4 leukemia 82.3%

C(/C=C/c1ccccc1)=Nc1ccc(CCc2ccc(N=C/C=C/c3ccccc3)cc2)cc1
inactive: HCT-15 colon 15.9% | HT29 colon 36.4% | SNB-75 CNS 116% | SNB-19 CNS 88.1% | U251 CNS 75% | PC-3 prostate 71.7% | UACC-62 melanoma 73.6% | LOX IMVI melanoma 73.1% | SK-MEL-28 melanoma 109% | SK-MEL-2 melanoma 41.5% | EKVX NSCLC 121% | UO-31 renal 86.4% | TK-10 renal 93.8% | CAKI-1 renal 41.7% | A498 renal 109% | CCRF-CEM leukemia 95.3%
active: ACHN renal 6.67%

O=C(OC[C@@H]1CO1)c1cccc2c(=O)c3ccccc3[nH]c12
active: HCT-15 colon -5.09% | HT29 colon -7.33% | SNB-75 CNS -88.2% | SNB-19 CNS -7.9% | U251 CNS -15.7% | PC-3 prostate -21.1% | UACC-62 melanoma -89.2% | LOX IMVI melanoma -78.1% | SK-MEL-28 melanoma -62.6% | SK-MEL-2 melanoma -70.8% | EKVX NSCLC -16.8% | SN12C renal -46.9% | UO-31 renal -20.7% | TK-10 renal -6.41% | ACHN renal -41.2% | CAKI-1 renal -13.2% | A498 renal -44.4% | CCRF-CEM leukemia 2.83% | MOLT-4 leukemia 1.32%

Cn1cc(-c2nn3cc(-c4ccccc4)nc3s2)c2ccccc21
inactive: HCT-15 colon 44.7% | HT29 colon 44.5% | SNB-75 CNS 39.8% | SNB-19 CNS 73.4% | U251 CNS 77.9% | PC-3 prostate 75.9% | UACC-62 melanoma 54% | LOX IMVI melanoma 79.4% | SK-MEL-28 melanoma 71.1% | SK-MEL-2 melanoma 79.6% | EKVX NSCLC 72.5% | SN12C renal 78.7% | UO-31 renal 42.8% | TK-10 renal 95.5% | ACHN renal 74.2% | CAKI-1 renal 55.3% | A498 renal 85.3% | CCRF-CEM leukemia 76.4%

CCN(CC)CCNC(=O)c1ccc(-c2nc3ccc4[nH]ncc4c3c3c2CCCC3)cc1
active: CAKI-1 renal 9.09%
inactive: HCT-15 colon 28.3% | HT29 colon 68.3% | SNB-75 CNS 54.2% | SNB-19 CNS 85.4% | U251 CNS 54.9% | PC-3 prostate 57.2% | UACC-62 melanoma 33.8% | LOX IMVI melanoma 46% | SK-MEL-28 melanoma 73.2% | SK-MEL-2 melanoma 60.5% | EKVX NSCLC 51% | SN12C renal 70.9% | UO-31 renal 40.3% | TK-10 renal 47.7% | ACHN renal 24.7% | CCRF-CEM leukemia 47%
